According to the antibiotic and cytotoxicity screens of Wong et al. (2023):
Out of some 39,000 compounds screened, about 3,300 (8.5%) were called active. For the sample, actives were picked, then their nearest neighbours and some compounds at random.

The molecules below were run on HepG2 (assay: cytotoxicity call (relative viability < 0.9)). Details: 10 µM.
With `COc1ccc(S(=O)(=O)Nc2cccc3c2O[C@H](CN(C)C(=O)Nc2cccc4ccccc24)[C@H](C)CN([C@@H](C)CO)C3=O)cc1` the cytotoxicity call was “inactive”.
`C[C@@H]1CN([C@H](C)CO)C(=O)c2cccc(NC(=O)Nc3ccc(F)cc3)c2O[C@H]1CN(C)Cc1ccc(-c2ccccc2)cc1` was tested, and the cytotoxicity call was “active”.
`NCCCC[C@H](NC(=O)[C@@H]1CCCN1C(=O)[C@@H]1CSSC[C@H](N)C(=O)N[C@@H](Cc2ccc(O)cc2)C(=O)N[C@@H](Cc2ccccc2)C(=O)N[C@@H](CCC(N)=O)C(=O)N[C@@H](CC(N)=O)C(=O)N1)C(=O)NCC(N)=O` was tested, and the cytotoxicity call was “inactive”.
In the case of `C[C@H]1CN([C@@H](C)CO)C(=O)c2cccc(NC(=O)Nc3ccc(F)cc3)c2O[C@H]1CN(C)Cc1ccc(C(=O)Nc2ccccc2N)cc1`, the cytotoxicity call is reported as “active”.
`c1ccc(-c2nn(-c3ccccc3)c3c2cnc2ccccc23)cc1` was tested, and the cytotoxicity call was “active”.
With `C[C@@H]1CCCCO[C@H](CN(C)Cc2ccccc2)[C@H](C)CN([C@@H](C)CO)C(=O)c2cc(NC(=O)CCC(F)(F)F)ccc2O1` the cytotoxicity call was “inactive”.
With `C[C@H]1CN([C@@H](C)CO)S(=O)(=O)c2ccc(C#Cc3ccncc3)cc2O[C@H]1CN(C)S(=O)(=O)c1ccccc1` the cytotoxicity call was “active”.
For `C[C@H]1CCCCO[C@@H](CN(C)Cc2ccc3c(c2)OCO3)[C@@H](C)CN([C@@H](C)CO)C(=O)c2cc(NC(=O)Nc3ccc(F)cc3)ccc2O1`, the cytotoxicity call was “inactive”.
With `CC(C)COC(=O)CNc1n[nH]c(=O)[nH]c1=O` the cytotoxicity call was “inactive”.
In the case of `CC(C)(C)[S@@](=O)N1Cc2cc(C(=O)N3CCc4ccccc4C3)nc(-c3cccc(-c4cncnc4)c3)c2[C@H]1CCO`, the cytotoxicity call is reported as “inactive”.
In the case of `C[C@@H]1CN([C@@H](C)CO)C(=O)c2ccccc2-c2ccccc2CO[C@@H]1CN(C)C(=O)Nc1cccc(Cl)c1Cl`, the cytotoxicity call is reported as “inactive”.
With `C[C@H]1CN([C@@H](C)CO)C(=O)c2cc(NS(=O)(=O)c3ccccc3)ccc2O[C@H]1CN(C)Cc1ccc(-c2ccccc2)cc1` the cytotoxicity call was “inactive”.
`COc1ccc(NC(=O)N(C)C[C@@H]2Oc3ccc(NC(=O)C4CC4)cc3CC(=O)N([C@H](C)CO)C[C@H]2C)cc1` was tested, and the cytotoxicity call was “inactive”.
With `C[C@@H]1CN([C@@H](C)CO)C(=O)c2cc(NC(=O)Nc3ccc(C(F)(F)F)cc3)ccc2O[C@@H](C)CCCCO[C@@H]1CN(C)C` the cytotoxicity call was “inactive”.
In the case of `CN1CCN(C(=O)C[C@@H]2CC[C@H]3[C@@H](COC[C@@H](O)CN3S(=O)(=O)c3cccc(Cl)c3)O2)CC1`, the cytotoxicity call is reported as “inactive”.
With `O=C(C[C@H]1CC[C@@H]2[C@H](COC[C@@H](O)CN2S(=O)(=O)c2ccc(Cl)cc2)O1)NCCN1CCCC1` the cytotoxicity call was “inactive”.
In the case of `C[C@H](CO)N1C[C@H](C)[C@H](CN(C)S(=O)(=O)c2ccc(Cl)cc2)Oc2ccc(NS(=O)(=O)c3cn(C)cn3)cc2C1=O`, the cytotoxicity call is reported as “inactive”.
For `C[C@H]1CCCCO[C@H](CN(C)C(=O)Nc2ccccc2)[C@@H](C)CN([C@@H](C)CO)C(=O)c2cc(NC(=O)Nc3ccc(F)cc3)ccc2O1`, the cytotoxicity call was “active”.
With `C[C@@H]1CCCCO[C@@H](CN(C)C(=O)CCC(F)(F)F)[C@@H](C)CN([C@H](C)CO)C(=O)c2cc(NS(=O)(=O)c3cccs3)ccc2O1` the cytotoxicity call was “inactive”.
In the case of `C[C@@H]1CN([C@@H](C)CO)C(=O)Cc2cc(NC(=O)NC3CCCCC3)ccc2O[C@H]1CN(C)C(=O)Nc1cccc2ccccc12`, the cytotoxicity call is reported as “inactive”.
In the case of `O=C1N[C@@H](Cc2c[nH]c3ccccc23)COC(=O)[C@@H](Cc2ccc(F)cc2)CC=CC[C@@H]1CC(=O)N(CCO)Cc1ccccc1`, the cytotoxicity call is reported as “active”.
`C[C@H](CO)N1C[C@H](C)[C@H](CN(C)C(=O)Nc2ccc(C(F)(F)F)cc2)Oc2ccc(NC(=O)Nc3ccccc3)cc2CC1=O` was tested, and the cytotoxicity call was “inactive”.
With `COc1ccc(C#Cc2ccc3c(c2)[C@]2(C(=O)N3)[C@H](c3ccccc3OCCO)N3[C@H](c4ccccc4)[C@H](c4ccccc4)OC(=O)[C@H]3[C@@H]2C(=O)N2CCN(c3ncccn3)CC2)cc1` the cytotoxicity call was “active”.
In the case of `O=C(C[C@@H]1CC[C@@H]2[C@H](COC[C@@H](O)CN2Cc2cc(F)ccc2F)O1)N[C@@H]1CCN(Cc2ccccc2)C1`, the cytotoxicity call is reported as “inactive”.
`CO[C@H]1CN(C)C(=O)c2cc(NS(=O)(=O)c3ccccc3)ccc2OC[C@@H](C)N(C(=O)NC(C)C)C[C@H]1C` was tested, and the cytotoxicity call was “inactive”.
With `Cc1ccc(C)c(S(=O)(=O)N2[C@@H]3CC[C@@H](C3)[C@H]2c2nc3cccc(OCc4ccc(F)cc4)c3[nH]2)c1` the cytotoxicity call was “inactive”.
For `C[C@@H]1CN([C@@H](C)CO)C(=O)c2cc(C#Cc3ccncc3)cnc2O[C@H]1CN(C)S(=O)(=O)c1ccccc1F`, the cytotoxicity call was “active”.
With `Cc1noc(C)c1NC(=O)Nc1ccc2c(c1)CC(=O)N([C@H](C)CO)C[C@@H](C)[C@@H](CN(C)C(=O)NC(C)C)O2` the cytotoxicity call was “inactive”.
With `C[C@@H]1CN([C@H](C)CO)C(=O)Cc2cc(NC(=O)NC3CCCCC3)ccc2O[C@H]1CN(C)S(C)(=O)=O` the cytotoxicity call was “inactive”.
In the case of `C[C@@H]1CN([C@H](C)CO)C(=O)Cc2cc(NC(=O)C3CC3)ccc2O[C@@H]1CN(C)S(=O)(=O)c1cn(C)cn1`, the cytotoxicity call is reported as “inactive”.
`C[C@@H]1CN([C@H](C)CO)C(=O)c2cc(C#CC(C)(C)O)cnc2O[C@H]1CN(C)Cc1cccc(C(=O)O)c1` was tested, and the cytotoxicity call was “inactive”.
`C[C@@H]1CN([C@@H](C)CO)S(=O)(=O)c2ccc(Br)cc2O[C@H]1CN(C)Cc1ccc(-c2ccccc2)cc1` was tested, and the cytotoxicity call was “inactive”.
In the case of `CN(CCN)C1CCCCC1`, the cytotoxicity call is reported as “inactive”.
`C[C@H]1CN([C@@H](C)CO)C(=O)CCCn2nncc2CO[C@H]1CN(C)C(=O)Nc1ccccc1C(F)(F)F` was tested, and the cytotoxicity call was “active”.
For `O=[N+]([O-])c1ccc(Oc2ccc(-c3ccccc3)cc2)cc1`, the cytotoxicity call was “active”.
`O=C(N[C@@H](c1ccccc1)c1ccc2ccccc2n1)C1CCN(CCOc2ccc(Cl)cc2Cl)CC1` was tested, and the cytotoxicity call was “inactive”.
`C[C@@H]1CN([C@H](C)CO)C(=O)c2cc(C#Cc3cccnc3)cnc2O[C@H]1CN(C)S(=O)(=O)c1ccccc1F` was tested, and the cytotoxicity call was “inactive”.
With `C[C@H]1CN([C@@H](C)CO)S(=O)(=O)c2ccc(C#CC3(O)CCCC3)cc2O[C@@H]1CN(C)C(=O)Nc1ccccc1` the cytotoxicity call was “inactive”.
`O=C(CSc1nnc[nH]1)C1CC1` was tested, and the cytotoxicity call was “inactive”.
For `COc1ccc(CN(C)C[C@@H]2OCCCC[C@H](C)Oc3ccc(NC(=O)NC(C)C)cc3C(=O)N([C@H](C)CO)C[C@@H]2C)cc1`, the cytotoxicity call was “inactive”.
For `C[C@@H]1CCCCO[C@@H](CN(C)S(=O)(=O)c2cccs2)[C@H](C)CN([C@@H](C)CO)C(=O)c2cc(NS(=O)(=O)c3ccc(Cl)cc3)ccc2O1`, the cytotoxicity call was “inactive”.
In the case of `CCS(=O)(=O)Nc1ccc2c(c1)C(=O)N(C)[C@H]1CC[C@H](CC(=O)NCc3ccc(OC)cc3)O[C@@H]1CO2`, the cytotoxicity call is reported as “inactive”.
In the case of `COc1ccccc1CN1C(=O)c2ccccc2[C@](Cc2ccccc2I)(C(=O)NCCN2CCOCC2)[C@@H]1c1ccc(CO)cc1`, the cytotoxicity call is reported as “inactive”.
With `C[C@@H]1CCCCO[C@H](CN(C)C(=O)Nc2ccc(C(F)(F)F)cc2)[C@H](C)CN([C@@H](C)CO)C(=O)c2cc(NC(=O)CCC(F)(F)F)ccc2O1` the cytotoxicity call was “active”.
In the case of `COc1cc(CO)cc(I)c1O[C@H]1C=C(C(=O)NCCO)C[C@@H](NC2CCCCCC2)[C@@H]1O`, the cytotoxicity call is reported as “active”.
`COc1cc(/C=C/C(=O)C2=C(NCCc3ccccc3)S[C@H](c3ccc(O)c(OC)c3)CC2=O)ccc1O` was tested, and the cytotoxicity call was “inactive”.
With `CC(C)[Si]1(C(C)C)O[C@@H](c2ccccc2)c2cc(C3CC3)nc(-c3ccc(Oc4ccccc4)cc3)c21` the cytotoxicity call was “inactive”.
In the case of `N=C(N)NCCS`, the cytotoxicity call is reported as “inactive”.
In the case of `CN(C)c1ccc2c(=O)[nH][nH]c(=O)c2c1`, the cytotoxicity call is reported as “inactive”.
For `Cc1[nH]c(=O)[nH]c(=O)c1S(=O)(=O)N1CCN(c2ccccc2)CC1`, the cytotoxicity call was “inactive”.
With `C[C@@H]1CN([C@H](C)CO)C(=O)c2ccccc2-c2ccccc2CO[C@@H]1CN(C)C(=O)Nc1ccc(-c2ccccc2)cc1` the cytotoxicity call was “inactive”.
In the case of `COc1ccc(NC(=O)N(C)C[C@@H]2OCCCC[C@H](C)Oc3ccc(NC(=O)Nc4ccc5c(c4)OCO5)cc3C(=O)N([C@@H](C)CO)C[C@H]2C)cc1`, the cytotoxicity call is reported as “inactive”.
`COc1ccc(C(=O)O)cc1` was tested, and the cytotoxicity call was “inactive”.
For `COc1ccc(NC(=O)N(C)C[C@@H]2Oc3cc(Br)ccc3S(=O)(=O)N([C@H](C)CO)C[C@H]2C)cc1`, the cytotoxicity call was “inactive”.
For `O=C(C[C@@H]1CC[C@@H]2[C@H](COC[C@@H](O)CN2C(=O)c2ccc(F)cc2)O1)NCCCN1CCOCC1`, the cytotoxicity call was “inactive”.
For `C[C@@H]1CCCCO[C@H](CN(C)C(=O)c2ccccc2)[C@@H](C)CN([C@@H](C)CO)C(=O)c2cc(NC(=O)CCC(F)(F)F)ccc2O1`, the cytotoxicity call was “inactive”.
For `OC[C@H]1O[C@H](C#Cc2ccccc2)C=C[C@@H]1O`, the cytotoxicity call was “inactive”.
In the case of `COCCOC(=O)N1C(=O)[C@@]2(c3cc(C#CC4=CCCCC4)ccc31)[C@H](c1ccc(OCCO)cc1)N1[C@H](c3ccccc3)[C@H](c3ccccc3)OC(=O)[C@H]1[C@@H]2C(=O)N1CCN(c2ncccn2)CC1`, the cytotoxicity call is reported as “inactive”.
With `C=CC[C@@H](CC(=O)N(CCO)Cc1ccccc1)C(=O)NC[C@@H](OC(=O)[C@@H](CC=C)Cc1ccc(F)cc1)c1ccccc1` the cytotoxicity call was “inactive”.
`CCCCC[C@@H](C[C@@H](CC(=O)O)O[C@H]1O[C@@H](CO)[C@@H](O[C@H]2O[C@@H](CO)[C@@H](O)[C@@H](O)[C@@H]2O)[C@@H](O)[C@@H]1O)OC(=O)C[C@H](O)C[C@H](CCCCC)O[C@H]1O[C@@H](CO)[C@@H](O)[C@@H](O)[C@@H]1O` was tested, and the cytotoxicity call was “inactive”.
`C[C@@H]1CCCCO[C@H](CN(C)C(=O)C2CCCCC2)[C@@H](C)CN([C@@H](C)CO)C(=O)c2cc(NC(=O)Cc3ccccc3)ccc2O1` was tested, and the cytotoxicity call was “inactive”.
In the case of `O=C(C[C@H]1C[C@H]2c3cc(NC(=O)C4CCOCC4)ccc3O[C@H]2[C@@H](CO)O1)NCc1ccc2c(c1)OCO2`, the cytotoxicity call is reported as “inactive”.
In the case of `COc1ccc(S(=O)(=O)N(C)C[C@@H]2Oc3ccc(NC(=O)Nc4ccc(Cl)c(Cl)c4)cc3CC(=O)N([C@@H](C)CO)C[C@@H]2C)cc1Cl`, the cytotoxicity call is reported as “active”.
For `COc1ccc(CN(C)C[C@H]2OCCCC[C@@H](C)Oc3ccc(NC(=O)NC(C)C)cc3C(=O)N([C@H](C)CO)C[C@@H]2C)cc1`, the cytotoxicity call was “inactive”.
In the case of `CO[C@@H]1CN(C)C(=O)c2ccc(NS(=O)(=O)c3cn(C)cn3)cc2OC[C@@H](C)N(CC2CC2)C[C@H]1C`, the cytotoxicity call is reported as “inactive”.
